# Assay results reported in PubChem BioAssay AID1794835 (Parasite Biology Lab, Institute for Biomedicine and …, 2023).
# Screen size: about 2,500 compounds; about 45 (2%) were called active. Cut-off read from the data, not from the text of the source: active = inhibition mostly above about 45% (no sharp cut-off); inactive = mostly below about 37%. The sample as a whole holds a higher share of actives than the screen did.
# Test: anti-Giardia activity of synthetic compounds – Compounds Australia Scaffold Library subset, 24/48 h, primary screen (AID 1794835);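 for inhibition: 0% = parasite counts in DMSO vehicle wells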
# Details: Giardia lamblia BRIS/91/HEPU/1279 trophozoite counts, imaging, at 10 µM
# [1] = measured here: growth inhibition at 24 h, stronger effect = higher value
compound,measurement,setting,value
COCC(=O)N1CCC(Oc2ncccc2C(=O)N(C)C)CC1,inhibition,stronger effect = higher value,4.8% (inactive)
O=C(c1ccc(F)cc1)N1CCN(c2nc3cc(Br)ccc3n3cccc23)CC1,inhibition,,inactive
COc1cc(S(=O)(=O)N2CCN=C2Cc2ccccc2)c(OC)cc1Cl,inhibition,,inactive
O=C(c1ccc2nc[nH]c2c1)N1CCN(Cc2cccc(Cl)c2)CC1,outcome,,inactive
same,inhibition,[1],6%
CCCC(=O)Nc1nnc(S(=O)(=O)N(C)Cc2ccco2)s1,inhibition,,inactive
Cc1noc2ncc(C(=O)N3CCN(CCO)CC3)cc12,inhibition,,inactive
O=C(NC1CCCCC1)c1cc(-c2ccco2)nc2ccccc12,inhibition,stronger effect = higher value,20.8% (inactive)
same,inhibition,[1],17.2%
O=C(c1nc(Nc2ccc(F)cc2)c2ccccc2n1)N1CCCCCC1,inhibition,,inactive
O=C(NC1CCCCC1)c1nc(Nc2ccccc2)c2ccccc2n1,inhibition,stronger effect = higher value,73.1% (active)
same,inhibition,[1],59.6%
CCC(OC1CCCC1)C(=O)N1CCN(c2nccn2C)CC1 (configuration not stated),outcome,,inactive
same,inhibition,[1],9.4%
CC(=O)Nc1cc(C(=O)NCCCN2CCC(C)CC2)ccc1S(=O)(=O)c1ccc(Cl)cc1,inhibition,stronger effect = higher value,23.9% (inactive)
same,inhibition,[1],5%
Cc1nn(Cc2csc(-c3ccsc3)n2)c(C)c1S(=O)(=O)N1CCc2ccccc21,inhibition,stronger effect = higher value,7.1% (inactive)
same,inhibition,[1],12.8%
CCCNS(=O)(=O)c1cc(-c2nc(-c3cccc(Cl)c3)cs2)n(C)c1C,inhibition,stronger effect = higher value,32.9% (inactive)
same,inhibition,[1],21.9%
Cc1csc(-c2cc(S(=O)(=O)N3c4ccccc4CC3C)c(C)n2C)n1 (configuration not stated),inhibition,stronger effect = higher value,63.6% (active)
same,inhibition,[1],22.6%
CN(Cc1ccccc1)C(=O)c1cccc2c1CCN2C(=O)Nc1ccccc1,outcome,,inactive
same,inhibition,[1],2.8%
CCc1c(C2CCN(C(=O)C3COc4ccccc4O3)CC2)noc1N (configuration not stated),inhibition,,inactive
Cc1ccc(NC(=O)N2CCCC(C)(C(=O)NCc3ccc(F)cc3)C2)cc1 (configuration not stated),inhibition,,inactive
Cc1ccc(C(=O)Nc2cc(-c3nc(C)cs3)sc2C)cc1,inhibition,stronger effect = higher value,56.1% (active)
same,inhibition,[1],28%
COc1ccc(C(=O)Nc2cc(-c3nc(C)cs3)sc2C)cc1OC,inhibition,stronger effect = higher value,27.2% (inactive)
same,inhibition,[1],11.4%
Cc1csc(-c2ccc(CNC(=O)c3cncc(Br)c3)cc2)n1,inhibition,,inactive
O=C(c1cc(Cl)c[nH]1)N1CCCN(Cc2cscn2)CC1,inhibition,,inactive
Cc1noc2nc(-c3ccccc3F)cc(C(=O)N3CCCC3c3nnc4ccccn34)c12 (configuration not stated),inhibition,,inactive
O=C1CCCc2cc(S(=O)(=O)N3CCN(c4ccccc4)CC3)ccc2N1,inhibition,stronger effect = higher value,19.1% (inactive)
same,inhibition,[1],8.5%
CC1(c2ccco2)NC(=O)N(Cc2cn(-c3ccccc3)nc2-c2ccccc2)C1=O (configuration not stated),inhibition,,inactive
COc1ccc(CNC(=O)c2[nH]c3cc(C)sc3c2CN2CCCC2)cc1,inhibition,stronger effect = higher value,35.5% (inactive)
same,inhibition,[1],10.1%
Cc1sc2cc(C(=O)NC(C)(C)C)[nH]c2c1CN1CCOCC1,inhibition,stronger effect = higher value,2.4% (inactive)
same,inhibition,[1],3%
Cc1cc2[nH]c(C(=O)Nc3ccccc3C)c(CN3CCOCC3)c2s1,inhibition,stronger effect = higher value,97.7% (active)
same,inhibition,[1],94.7%
Cc1ccc(S(=O)(=O)N2CCc3nc(N4CCOCC4)[nH]c(=O)c3CC2)cc1C,inhibition,,inactive
Cc1cc(C)c(S(=O)(=O)N2CCN(C)c3ccccc32)c(C)c1,inhibition,,inactive
O=S(=O)(Cc1ccccc1)Nc1cccc(-c2nnc(Cc3ccc4c(c3)OCO4)o2)c1,inhibition,stronger effect = higher value,46.9% (active)
same,inhibition,[1],17.2%
CCOC(=O)c1ccc(S(=O)(=O)Nc2cccc(-c3nnc(-c4ccccc4)o3)c2)cc1,inhibition,stronger effect = higher value,2.3% (inactive)
CCc1nnc(-c2nnc(NCc3ccc4c(c3)OCO4)c3ccccc23)o1,outcome,,inactive
same,inhibition,[1],3%
c1cnc(N2CCN(c3ncnc4nc[nH]c34)CC2)nc1,inhibition,stronger effect = higher value,0.6% (inactive)
O=C(CN1C(=O)CCCc2ccccc21)NCCc1ccco1,inhibition,,inactive
Cc1cc(-c2cc(C(=O)Nc3ccc(N4CCN(C)CC4)nc3)c3cnn(C(C)C)c3n2)c(C)o1,inhibition,stronger effect = higher value,98.2% (active)
same,inhibition,[1],95.9%
CC1CN(C(=O)c2cc(C3CC3)nc3c2cnn3C(C)C)CC(C)O1 (configuration not stated),inhibition,,inactive
Cc1cc(-c2cc(C(=O)Nc3c(C)n(C)n(-c4ccccc4)c3=O)c3cnn(C(C)C)c3n2)c(C)o1,outcome,,inactive
same,inhibition,[1],2%
NC(=O)c1nonc1N,inhibition,,inactive
Cc1ccc(CNC(=O)c2cc(-c3ccc(C)c(C)c3)n(C3CCS(=O)(=O)C3)n2)cc1 (configuration not stated),inhibition,,inactive
Cc1nc2c(c(=O)n1CC(=O)Nc1cccc(F)c1)CCN(Cc1ccccc1)C2,outcome,,inactive
same,inhibition,[1],12%
Cn1cc2c(n1)c(=O)n(Cc1ccccc1)c(=O)n2CC(=O)Nc1ccc2c(c1)OCCO2,inhibition,,inactive
Cn1cc2c(n1)c(=O)n(Cc1ccccc1)c(=O)n2CC(=O)Nc1cccc(F)c1,inhibition,stronger effect = higher value,62.8% (active)
same,inhibition,[1],30.6%
Brc1ccc(-c2nc(-c3ccc4c(c3)ncn4C3CCCC3)no2)o1,inhibition,,inactive
Cc1ccccc1NC(=O)c1c(C)oc2ncnc(N3CCCCC3)c12,inhibition,stronger effect = higher value,15.9% (inactive)
same,inhibition,[1],14.5%
Cc1ccc(C(=O)N2CCN(S(=O)(=O)N3CCN(C)CC3)CC2)o1,inhibition,,inactive
COc1ccc(C(=O)N2c3ccccc3NC(=O)CC2C)cc1OC (configuration not stated),outcome,,inactive
same,inhibition,[1],2.2%
COc1ccc(C)cc1N1C(=N)C(=C2Nc3ccccc3S2)C(c2ccccc2)C1=O (configuration not stated),inhibition,stronger effect = higher value,96.7% (active)
same,inhibition,[1],90.2%
N=C1C(=C2Nc3ccccc3S2)CC(=O)N1C1CC1,outcome,,inactive
same,inhibition,[1],2.5%
CCN(CC)CCCN1C(=O)C(O)=C(C(=O)c2cc3cccc(OC)c3o2)C1c1ccncc1 (configuration not stated),inhibition,,inactive
CCOc1cc(C)ccc1NC(=O)N1CCC12CCC2,inhibition,,inactive
CCn1cc(CN2CCCN(C(=O)c3cc(C4CC4)on3)CC2)cn1,outcome,,inactive
same,inhibition,[1],1.1%
CN1C(=O)c2cc(NC(=O)c3ccc4c(c3)OCO4)ccc2N2CCN=C12,inhibition,stronger effect = higher value,31.6% (inactive)
same,inhibition,[1],11.7%
CCOc1ccc(C(=O)Nc2ccc3c(c2)N(C(C)C)C(=O)c2ccccc2O3)cc1,inhibition,stronger effect = higher value,33.8% (inactive)
same,inhibition,[1],18.7%
Cc1ccc(C(=O)Nc2ccc3c(c2)Oc2ccccc2C(=O)N3C)cc1,inhibition,stronger effect = higher value,96.8% (active)
same,inhibition,[1],90.3%
O=C(NCc1cccc(F)c1)C1CCCN(c2nc3ccccc3n3cccc23)C1 (configuration not stated),outcome,,inactive
same,inhibition,[1],2.2%
CNC(=O)N1C[C@@H](CN(C)C)[C@@H](C2CCN(Cc3ccccn3)CC2)C1,inhibition,,inactive
Cc1ccc(-n2c(=O)c3c(cnn3C)n(CC(=O)Nc3ccccc3C)c2=O)cc1,inhibition,stronger effect = higher value,76.9% (active)
same,inhibition,[1],53.9%
Cc1ccccc1NC(=O)Cn1ccc2sccc2c1=O,inhibition,stronger effect = higher value,19.9% (inactive)
CCCCNC(=O)Cn1c(=O)c2c(C)cc(C)nc2n(-c2ccccc2)c1=O,inhibition,stronger effect = higher value,4.4% (inactive)
COc1cc(OC)c(C2=CCN(C(=O)c3ccc(C)s3)CC2)c(OC)c1,inhibition,stronger effect = higher value,59.3% (active)
same,inhibition,[1],23.1%
CC(=O)c1ccc(C(=O)N2CC=C(c3ccccc3)CC2)s1,inhibition,,inactive
COC(=O)c1ccc(C(=O)N2CCc3sccc3C2)s1,inhibition,,inactive
CC(=O)N1c2ccc(S(=O)(=O)N3CCOCC3)cc2CC1C(=O)NCCN1CCOCC1 (configuration not stated),inhibition,,inactive
CCC(=O)Nc1nc2c(OC)cc(NS(=O)(=O)c3cc(Cl)ccc3OC)cc2s1,inhibition,,inactive
COc1ccc(NC(=O)c2cncc(NS(=O)(=O)c3ccc(C)cc3)c2)cc1,inhibition,,inactive
COc1cc(NS(=O)(=O)c2ccc(C)cc2)cc2sc(NC(=O)c3ccccc3)nc12,inhibition,stronger effect = higher value,50% (active)
same,inhibition,[1],23.6%
COc1ccc(-c2noc(C3CCOCC3)n2)c(OC)c1,inhibition,,inactive
Cc1ccc2nc(-c3ccc(C)c(NC(=O)c4cccnc4)c3)[nH]c2c1,inhibition,stronger effect = higher value,8.2% (inactive)
same,inhibition,[1],2.9%
Cc1cnn(CC(C)NCc2nc(-c3ccccn3)no2)c1 (configuration not stated),inhibition,stronger effect = higher value,19.9% (inactive)
Cc1ccc(-c2cc(C(=O)NCc3cn(C)nc3C)c3ccccc3n2)cc1C,outcome,,inactive
same,inhibition,[1],3%
COc1cccc(-n2nnc3c(=O)n(CC(=O)N4CCCC4)cnc32)c1,inhibition,,inactive
CCOC(=O)c1ccc(S(=O)(=O)N2CCN(C3CCOC3=O)CC2)o1 (configuration not stated),inhibition,,inactive
CCN1CCN(c2ccc(-c3nc(-c4cccc(F)c4)no3)cn2)CC1,inhibition,stronger effect = higher value,48.2% (inactive)
same,inhibition,[1],31.4%
O=S(=O)(c1cc(-c2nc(-c3cccc(F)c3)no2)cs1)N1CCCCC1,inhibition,,inactive
Cn1nccc1-c1cccc(-c2noc(-c3cccc(F)c3)n2)c1,inhibition,stronger effect = higher value,64.1% (active)
same,inhibition,[1],17.6%
O=c1[nH]c(CN2CCC(c3nc4ccccc4o3)CC2)nc2ccsc12,inhibition,,inactive
CCOC(=O)c1cccc(Nc2ncccc2S(N)(=O)=O)c1,inhibition,stronger effect = higher value,35.4% (inactive)
same,inhibition,[1],14.6%
CC(C)c1ccc(NC(=O)c2ccc(F)c(S(=O)(=O)N3CCN(c4ccccc4)CC3)c2)cc1,inhibition,,inactive
CC(C)c1ccc(Nc2ncccc2S(=O)(=O)N2CCCC2)cc1,inhibition,stronger effect = higher value,57.5% (active)
same,inhibition,[1],27%
CC(=O)Nc1nsc(N2CCCC(C(=O)NCc3ccccc3Cl)C2)n1 (configuration not stated),inhibition,stronger effect = higher value,5.9% (inactive)
same,inhibition,[1],4.9%
O=C(c1cn2ccccc2n1)N1CCN(C2CCS(=O)(=O)C2)CC1 (configuration not stated),inhibition,,inactive
Cc1ccc2nc(-c3ccccc3)c(CN3CCN(C4CCS(=O)(=O)C4)CC3)n2c1 (configuration not stated),inhibition,,inactive
O=S1(=O)CCC(n2cc(-c3cnn(-c4ccccc4)c3)cn2)C1 (configuration not stated),inhibition,stronger effect = higher value,66.2% (active)
same,inhibition,[1],45.5%
O=C(c1ccc(F)cc1)N1CCc2[nH]nc(C(=O)N3CCN(c4ccc(F)cc4)CC3)c2C1,inhibition,stronger effect = higher value,0.9% (inactive)
same,inhibition,[1],2.4%
O=C(c1ccc2c(=O)n3c(nc2c1)CCCC3)N1CC=C(c2ccccc2)CC1,inhibition,,inactive
COc1ccccc1-c1cc(C(=O)Nc2sc(Nc3ccccc3)nc2C(N)=O)[nH]n1,inhibition,stronger effect = higher value,11.1% (inactive)
same,inhibition,[1],11.2%
Cc1cccc(C)c1NC(=O)c1cc(-c2ccccc2)nc2c1cnn2Cc1cccnc1,inhibition,stronger effect = higher value,17.5% (inactive)
CN(C)CCCN1C(=O)C(=O)C(=C(O)c2cc(Cl)ccc2O)C1c1ccco1 (configuration not stated),inhibition,stronger effect = higher value,14.6% (inactive)
CN(C)CCn1cc(C(=O)c2cc(Cl)ccc2O)cc1-c1nc2ccccc2c(=O)[nH]1,inhibition,stronger effect = higher value,85.8% (active)
same,inhibition,[1],45%
Cn1cc(C(=O)c2ccccc2O)cc1-c1nc2ccccc2c(=O)[nH]1,inhibition,,inactive
Cc1noc(-c2nn(C)c3c2CN(S(=O)(=O)Cc2cccc(F)c2)CC3)n1,inhibition,stronger effect = higher value,14.3% (inactive)
O=C(CCc1ccc(Cl)cc1Cl)N1CCCC(c2ncn[nH]2)C1 (configuration not stated),inhibition,stronger effect = higher value,0.4% (inactive)
CCCNC1=C(C(=O)Nc2ccc(F)cc2)S(=O)(=O)c2ccccc21,inhibition,stronger effect = higher value,46.5% (inactive)
same,inhibition,[1],21.9%
NC(=O)C1=C(Nc2ccccc2)c2ccccc2S1(=O)=O,inhibition,stronger effect = higher value,48.5% (active)
same,inhibition,[1],12.8%
CN(C)c1nc(N(C)C)nc(N2CC(=O)N(c3ccc(Cl)c(Cl)c3)C2=N)n1,inhibition,stronger effect = higher value,16% (inactive)
same,inhibition,[1],9.5%
